“And” between values parts separate entries of the source, which are not always exact repeats. Equal values may be shown once. Out of some 5,500 compounds screened, about 2,000 (36%) were called active. Another 18% or so got no clear call; they are omitted. This is one part of the list. A number with no mark means an inactive call. No stated cut-off is given here; in the data, active means normalized growth mostly below about 0.91 (no sharp cut-off); inconclusive means no clear call, values can overlap the other calls; inactive means mostly above about 0.92.
Experiment: chemical genetic growth profiling, strain panel (AID 1159580);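 further: tested at 20 µM; growth read once vehicle control cultures reached saturation at 30 °C; 1 = growth at the plate median or of vehicle wells; lower values mean less growth of the strain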
Settings: S. cerevisiae deletion strains, growth OD

## ClC1=C(Cl)C2(Cl)C3C(Cl)C=CC3C1(Cl)C2(Cl)Cl (configuration not stated)
Locus YAL013W, strain DEP1, active compounds read low
  normalized growth: 0.999
Locus YAL021C, strain ccr4, active compounds read low
  normalized growth: 0.99
Locus YAL026C, strain drs2, active compounds read low
  normalized growth: 0.999
Locus YAL030W, strain snc1, active compounds read low
  normalized growth: 1.01
Locus YBL061C, strain skt5, active compounds read low
  normalized growth: 1.01
Locus YBR009C, strain hhf1, active compounds read low
  normalized growth: 0.983
Locus YBR021W, strain FUR4, active compounds read low
  normalized growth: 0.987
Locus YBR023C, strain chs3, active compounds read low
  normalized growth: 0.998
Locus YBR171W, strain sec66, active compounds read low
  normalized growth: 0.994
Locus YBR229C, strain ROT2, active compounds read low
  normalized growth: 0.991
Locus YBR231C, strain swc5, active compounds read low
  normalized growth: 0.999
Locus YBR279W, strain paf1, active compounds read low
  normalized growth: 1
Locus YCL011C, strain gbp2, active compounds read low
  normalized growth: 0.996
Locus YCL016C, strain dcc1, active compounds read low
  normalized growth: 0.998
Locus YCL029C, strain bik1, active compounds read low
  normalized growth: 0.965
Locus YCL061C, strain MRC1, active compounds read low
  normalized growth: 0.996
Locus YCL069W, strain vba3, active compounds read low
  normalized growth: 1.01
Locus YCR088W, strain abp1, active compounds read low
  normalized growth: 0.998
Locus YDL005C, strain med2, active compounds read low
  normalized growth: 1.01
Locus YDL035C, strain GPR1, active compounds read low
  normalized growth: 0.962
Locus YDL040C, strain nat1, active compounds read low
  normalized growth: 1.01
Locus YDL074C, strain BRE1, active compounds read low
  normalized growth: 1
Locus YDL101C, strain DUN1, active compounds read low
  normalized growth: 0.989
Locus YDL134C, strain PPH21, active compounds read low
  normalized growth: 0.99
Locus YDL185W, strain tfp1, active compounds read low
  normalized growth: 0.983
Locus YDL192W, strain arf1, active compounds read low
  normalized growth: 0.98
Locus YDR001C, strain nth1, active compounds read low
  normalized growth: 1
Locus YDR069C, strain doa4, active compounds read low
  normalized growth: 0.981
Locus YDR101C, strain arx1, active compounds read low
  normalized growth: 0.992
Locus YDR137W, strain rgp1, active compounds read low
  normalized growth: 0.925
Locus YDR150W, strain NUM1, active compounds read low
  normalized growth: 0.995
Locus YDR159W, strain sac3, active compounds read low
  normalized growth: 0.817 (active)
Locus YDR162C, strain NBP2, active compounds read low
  normalized growth: 0.999
Locus YDR195W, strain ref2
  normalized growth: 0.913
Locus YDR297W, strain sur2, active compounds read low
  normalized growth: 1
Locus YDR318W, strain mcm21, active compounds read low
  normalized growth: 0.978
Locus YDR334W, strain swr1, active compounds read low
  normalized growth: 1.02
Locus YDR335W, strain msn5, active compounds read low
  normalized growth: 1.01
Locus YDR388W, active compounds read low
  normalized growth: 0.974
Locus YDR392W, strain spt3, active compounds read low
  normalized growth: 0.975
Locus YDR502C, strain sam2, active compounds read low
  normalized growth: 0.984
Locus YEL003W, strain gim4, active compounds read low
  normalized growth: 0.995
Locus YEL037C, strain rad23, active compounds read low
  normalized growth: 1.01
Locus YEL061C, strain CIN8 (second series), active compounds read low
  normalized growth: 1.01
Locus YEL061C, strain CIN8, active compounds read low
  normalized growth: 1
Locus YER015W, strain faa2, active compounds read low
  normalized growth: 0.992
Locus YER016W, strain bim1, active compounds read low
  normalized growth: 1
Locus YER110C, active compounds read low
  normalized growth: 0.978
Locus YER111C, strain swi4, active compounds read low
  normalized growth: 1
Locus YER155C, strain BEM2 (second series), active compounds read low
  normalized growth: 0.998
Locus YER155C, strain BEM2, active compounds read low
  normalized growth: 1.01
Locus YER167W, strain BCK2, active compounds read low
  normalized growth: 0.98
Locus YFR010W, strain ubp6, active compounds read low
  normalized growth: 0.995
Locus YGL078C, strain dbp3, active compounds read low
  normalized growth: 0.988
Locus YGL086W, strain mad1, active compounds read low
  normalized growth: 0.99
Locus YGL167C, strain pmr1, active compounds read low
  normalized growth: 0.998
Locus YGL173C, strain kem1, active compounds read low
  normalized growth: 0.993
Locus YGL227W, strain vid30, active compounds read low
  normalized growth: 1
Locus YGL240W, strain doc1, active compounds read low
  normalized growth: 0.986
Locus YGL248W, strain PDE1, active compounds read low
  normalized growth: 0.991
Locus YGL253W, strain hxk2, active compounds read low
  normalized growth: 0.999
Locus YGR078C, strain PAC10, active compounds read low
  normalized growth: 0.993
Locus YGR135W, strain pre9, active compounds read low
  normalized growth: 0.982
Locus YGR229C, strain SMI1, active compounds read low
  normalized growth: 0.985
Locus YGR252W, strain gcn5, active compounds read low
  normalized growth: 0.957
Locus YHR013C, strain ard1, active compounds read low
  normalized growth: 0.904
Locus YHR027C, strain rpn1, active compounds read low
  normalized growth: 0.995
Locus YHR030C, strain SLT2, active compounds read low
  normalized growth: 1 and 1.04
Locus YHR079C, strain IRE1 (second series), active compounds read low
  normalized growth: 0.973
Locus YHR079C, strain IRE1, active compounds read low
  normalized growth: 1
Locus YHR094C, strain hxt1, active compounds read low
  normalized growth: 0.988
Locus YHR129C, strain ARP1, active compounds read low
  normalized growth: 0.997
Locus YHR142W, strain chs7, active compounds read low
  normalized growth: 0.996
Locus YHR200W, strain rpn10, active compounds read low
  normalized growth: 0.987
Locus YIL066C, strain RNR3, active compounds read low
  normalized growth: 0.971
Locus YIL073C, strain SPO22, active compounds read low
  normalized growth: 0.922
Locus YIL125W, strain kgd1, active compounds read low
  normalized growth: 1
Locus YIR030C, strain dcg1, active compounds read low
  normalized growth: 0.989
Locus YJL092W, strain hpr5, active compounds read low
  normalized growth: 0.998
Locus YJL095W, strain BCK1 (second series), active compounds read low
  normalized growth: 1
Locus YJL095W, strain BCK1, active compounds read low
  normalized growth: 1.03 and 1.04
Locus YJL115W, strain asf1, active compounds read low
  normalized growth: 0.995
Locus YJL129C, strain trk1, active compounds read low
  normalized growth: 0.854 (active)
Locus YJL134W, strain LCB3, active compounds read low
  normalized growth: 0.984
Locus YJL154C, strain vps35, active compounds read low
  normalized growth: 1
Locus YJL164C, strain tpk1, active compounds read low
  normalized growth: 0.953
Locus YJL166W, strain qcr8, active compounds read low
  normalized growth: 0.943
Locus YJL168C, strain set2, active compounds read low
  normalized growth: 0.977
Locus YJL187C, strain SWE1 (second series), active compounds read low
  normalized growth: 0.989
Locus YJL187C, strain SWE1, active compounds read low
  normalized growth: 1.01
Locus YJR043C, strain POL32, active compounds read low
  normalized growth: 0.997
Locus YJR066W, strain TOR1, active compounds read low
  normalized growth: 0.961

— PubChem BioAssay AID1159580 (chemical genetic matrix, 2015)
